IL1B secr inh = qHTS for Inhibitors of Inflammasome Signaling: IL-1-beta AlphaLISA Primary Screen; THP-1 LPS/ATP IL-1B secretion, AlphaLISA, 16 h; hits give low values; 360,000 tested, 4.7% active; activity change, % at 57.5 µM; in the data active = activity change below about -50%; inconclusive = mostly about -30% to -49%
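THP-1 cells pretreated 1 hr with compounds (up to 57.5 uM final), then stimulated with LPS (250 ng/mL final) plus ATP (1.25 mM final); secreted IL-1B measured by AlphaLISA after 16 hr, decreased signal indicating inhibition.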
HT1080 IDH1KD tx = qHTS for induction of synthetic lethality in tumor cells producing 2HG: qHTS for the HT-1080-IDH1KD cell line. HT-1080 IDH1 knockdown viability, ATP luminescence, 48 h. Potency, µM (doses to about 46.1 µM), inactives show top-dose activity, negative = toxicity, most hits filed as cytotoxic. 360,000 tested, 2% active;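 note: potency is the fitted concentration of half-maximal effect; 0% = DMSO wells and -100% = cell-free medium wells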
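Viability of IDH1-knockdown HT-1080 fibrosarcoma cells was assessed by CellTiter-Glo after 48 h at 37 °C with titrated compound; concentration-effect curves were classified by fit quality and response size.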
TDP1 cell CPT = qHTS for Inhibitors of human tyrosyl-DNA phosphodiesterase 1 (TDP1): qHTS in cells in presence of CPT; Potency, µM (highest dose often 46.2 µM), for inactives: at the top dose activity change, negative = growth inhibition, actives largely listed as inhibitors; 420,000 tested, 12% active; chicken DT40 Tdp1-/-;hTDP1 cells + 20 nM CPT, ATP luminescence, 48 h; AID 686979, 2013; note: potency is the fitted concentration of half-maximal effect; nearly all actives have a fitted effect of over 55% in size
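Chicken DT40 Tdp1-/- cells complemented with human TDP1, 400 cells/well, exposed to compounds plus 20 nM camptothecin for at least 48 h at 37 C; viability read as ATP content by CellTiter-Glo luminescence.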
ELG1 repair inh = qHTS screen for small molecules that inhibit ELG1-dependent DNA repair in human embryonic kidney (HEK293T) cells expressing luciferase-tagged ELG1; AID 504467, 2011; HEK293T ELG1-luciferase reporter, luminescence, 16 h; DNA damage induced by 5-fluorouridine; Potency, µM (top dose mostly 46.1 µM), without a hit: at the highest dose activity change, negative = inhibition, actives largely listed as inhibitors; 330,000 tested, 2.3% active; note: potency is the fitted concentration of half-maximal effect; nearly all actives have a fitted effect of over 55% in size
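Luminescence from the luciferase reporter, measured 30 min after ONE-Glo reagent at room temperature, was the read-out. Beforehand, 2,000 cells per well were exposed for 16 hr at 37 °C to 5-fluorouridine together with compound or vehicle.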
HT1080NT lethal = qHTS for induction of synthetic lethality in tumor cells producing 2HG: qHTS for the HT-1080-NT fibrosarcoma cell line; HT-1080-NT fibrosarcoma viability, CellTiter-Glo ATP luminescence, 48 h; Potency, µM (series often up to 46.1 µM), for the others: top-dose activity, negative = less viability, most hits filed as cytotoxic; 360,000 tested, 1.6% active;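 note: NT is the 2HG producing partner of a matched IDH1 knockdown line; potency is the fitted concentration of half-maximal effect; 0% = DMSO-treated cells and -100% = media-only wells without cells; nearly all actives have a fitted effect of over 55% in size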
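A 48-hour cytotoxicity screen used HT-1080-NT cells plated 2 hours before compound delivery. ATP-based CellTiter-Glo luminescence measured viability, normalized to DMSO and no-cell controls.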
DT40 TDP1 no CPT = qHTS for Inhibitors of human tyrosyl-DNA phosphodiesterase 1 (TDP1): qHTS in cells in absence of CPT. Potency, µM (top dose mostly 46.2 µM), for the others: at the highest dose activity change, negative = growth inhibition, hits mostly inhibitors. DT40 Tdp1-/- hTDP1 cells, no CPT, ATP luminescence, 48 h. 420,000 tested, 15% active; note: potency is the fitted concentration of half-maximal effect; nearly all actives have a fitted effect of over 55% in size
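No-CPT arm: Tdp1-/-;hTDP1 DT40 cells (400/well) plus compounds, incubated ≥48 hr at 37 °C. Readout CellTiter-Glo luminescence.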
An asterisk follows results filed as active; ? = inconclusive; nt = not tested or not shown; [ ] = remark or other dose. The list is not random: actives were taken first. Their share in the collection is about 19%. Unless noted, calls come from the whole dose curve; as a rule, active = well fitted curve in the direction sought with a large enough effect; inconclusive = small, poorly fitted or top-dose-only effect, or another doubt; inactive = no such curve, though single readings can be large; an effect the other way counts as inactive or inconclusive. Unless noted, % is set by controls: 0 for no effect and ±100 for the full control effect.

SMILES	IL1B secr inh	HT1080 IDH1KD tx	TDP1 cell CPT	ELG1 repair inh	HT1080NT lethal	DT40 TDP1 no CPT
CNC(=O)Cn1nc(-c2ccc(C)cc2)c2ccccc2c1=O	24	-11%	?	8%	-12%	15µM*
CC(C)C(=O)c1cc2c(cc1NC(=O)Nc1cccc3ccccc13)OCCO2	nt	nt	nt	23µM*	nt	nt
N/C(=N\OC(=O)c1cc([N+](=O)[O-])ccc1Cl)c1ccccn1	-96*	?	?	?	?	18µM*
CC(Oc1ccc(Br)cc1Cl)C(=O)Nc1ccncc1 (stereo not given)	?	16µM*	8.2µM*	?	?	5.2µM*
COc1ccc2cc(C(=O)C3CCCN(C(=O)CCc4cnn(C)c4)C3)ccc2c1 (stereo not given)	-57*	-8%	?	?	-2%	?
COc1ccc(N2CCN(C(=O)Cc3coc4ccc(C)cc34)CC2)cc1	nt	nt	18µM*	nt	nt	?
CCN1C/C(=C/c2ccc(N3CCOCC3)cc2)C(=O)/C(=C/c2ccc(N3CCOCC3)cc2)C1	-103*	21µM*	?	?	?	?
CCN1CCSc2ccc(C(=O)NC(C)c3ccccc3)cc21 (stereo not given)	nt	nt	18µM*	nt	nt	23µM*
COc1cccc(CNC(=O)C(CC(C)C)NS(=O)(=O)c2ccc3c(c2)oc(=O)n3C)c1 (stereo not given)	nt	nt	-28%	nt	nt	-26%
COC(=O)[C@]12CCCCC=C1N(Cc1cccc3ccccc13)C(=O)[C@H](CC(=O)NCc1cccc3ccccc13)C2	-19	-16%	?	nt	-14%	?
CNC(=O)c1ccc2nc(-c3cccc(C)c3)c(-c3cccc(C)c3)nc2c1	nt	nt	11µM*	nt	nt	10µM*
CCn1c2ccccc2c2cc(CN3CCN(Cc4ccc(Br)cc4)CC3)ccc21	nt	nt	18µM*	nt	nt	15µM*
Cc1ccc(N2CCN(S(=O)(=O)c3c(C)nc4scc(C)n4c3=O)CC2)c(C)c1	62	-2%	?	-11%	-2%	?
O=C(c1ccc2c(=O)n(Cc3ccccc3)c(=S)[nH]c2c1)N1CCOCC1	38	-13%	-20%	-2%	0%	-28%
CCc1cc2c(=O)c(-c3nc4ccccc4n3C)c(C)oc2c(CN2CCN(C)CC2)c1O	nt	nt	nt	-14%	nt	nt
O=C(COc1ccc([N+](=O)[O-])cc1)N(Cc1ccccc1)Cc1ccccc1	-1	-22%	?	?	-21%	?
CCOc1ccc(-c2noc([C@@H]3O[C@H](CO)[C@@H](O)[C@H]3O)n2)cc1	-58*	8%	?	nt	12%	?
CCOc1ccc(N(CC(=O)NCCSCc2ccc(C)cc2)S(C)(=O)=O)cc1	-2	-2%	3%	-11%	-6%	?
Cc1ccc(S(=O)(=O)C2(C(=O)NCc3ccc4c(c3)OCO4)CC2)cc1	17	0%	?	?	1%	18µM*
COc1ccc(-c2csc(Nc3ccccc3)[n+]2Cc2ccccc2)cc1	-27	-9%	?	-11%	-14%	15µM*
COc1cc(OC)c(OC)cc1/C=C/c1cc(C(=O)O)c2ccccc2n1	6	1%	9%	16%	26%	-1%
C[C@@H]1CCCCO[C@@H](CN(C)Cc2ccc(Cl)c(Cl)c2)[C@@H](C)CN([C@H](C)CO)C(=O)c2cc(NC(=O)Nc3ccccc3)ccc2O1	?	?	23µM*	nt	?	21µM*
COc1ccccc1C(=O)N1CCN(C(=O)[C@H]2O[C@@H](n3ccc(N)nc3=O)[C@H](O)[C@@H]2O)CC1	-20	9%	0%	nt	23%	6%
O=C(CC1C(=O)NCCN1C(=O)Nc1ccc(F)cc1F)Nc1cc(Cl)ccc1Cl (stereo not given)	nt	-25%	11%	0%	-17%	-4%
CCOc1ccc(-c2cn3c(n2)sc2cc(C(=O)NCCCN4CCCCC4)ccc23)cc1	nt	nt	1.6µM*	nt	nt	1.6µM*
SMILES	IL1B secr inh	HT1080 IDH1KD tx	TDP1 cell CPT	ELG1 repair inh	HT1080NT lethal	DT40 TDP1 no CPT
CC1(C)CC(=O)c2cc(-c3nc(-c4ccc(F)cc4)cs3)c(=O)[nH]c2C1	nt	nt	-19%	nt	nt	-25%
NS(=O)(=O)c1ccc(N2N=C(c3ccccc3)CC2c2cccc(Cl)c2)cc1 (stereo not given)	-70*	?	-28%	-17%	?	-22%
Cc1ccc(O)c(NC(=O)CCS(=O)(=O)c2nc(-c3cccs3)cc(C(F)(F)F)n2)c1	nt	nt	2.6µM*	nt	nt	5.8µM*
CC1=NN(c2ccccc2)C(=O)/C1=C\C=C1\N(C)c2ccccc2C1(C)C	-13	-2%	?	?	-3%	23µM*
Cc1cc(F)ccc1-n1nnc(C(N)=O)c1C	nt	nt	5%	nt	nt	1%
CCc1nnc(NC(=O)c2ccc(S(=O)(=O)N(CCOC)CCOC)cc2)o1	17	12%	-4%	3%	4%	2%
NNC(=O)C12CC3CC(C1)CC(n1ncnn1)(C3)C2	9	10%	-9%	-5%	10%	-5%
CCOC(=O)c1c(C)[nH]c(C)c1S(=O)(=O)NCC(=O)Nc1cccc(SC)c1	nt	nt	?	nt	nt	-17%
COc1ccccc1NC(=O)N1CCN(c2cccc(C(F)(F)F)c2)CC1	-15	0%	?	0%	11%	?
CC1CC(C)CN(C(=O)CCNC(=O)c2ccccc2Cl)C1 (stereo not given)	-13	14%	5%	?	4%	5%
Cc1cccc(C)c1NC(=O)C(c1ccccc1F)n1c(=O)c(-c2cc3ccccc3[nH]2)nc2ccccc21 (stereo not given)	13	?	?	nt	?	?
COc1cccc(C(=O)NC2CCCc3c2cnn3-c2cc(C)cc(C)c2)c1 (stereo not given)	-58*	-20%	?	-4%	-14%	?
COc1ccc(CN2CCCC(n3cc(C(=O)N4CCCCC4)nn3)C2)c(OC)c1OC (stereo not given)	nt	nt	-5%[9.04 µM]	nt	nt	-12%
Cc1sc2ncn(CC(=O)N3CCN(c4ccccn4)CC3)c(=O)c2c1S(=O)(=O)N1CCCCC1	-28	4%	-1%	-11%	-1%	-27%

Source: PubChem
